Results reported in PubChem BioAssay (NCI).
“And” between values parts separate entries of the source, which are not always exact repeats. Equal entries are not always repeated. About 79,000 compounds went through this panel and 15% of them were active in at least one assay; those are over-represented in the sample as a whole. Some compounds were tested as several samples or in several runs, with calls that do not always agree. The source made the active and inactive calls. Cut-off read from the data, not from the text of the source: active = growth inhibition above about 70%; inactive = the rest.

Columns and labels:
[1] = NCI Yeast Anticancer Drug Screen. Data for the rad50 strain (AID 155);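 note: 0% = growth of vehicle-only cultures of the same strain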; details: S. cerevisiae rad50 strain growth inhibition, stronger effect = higher value
Method in brief: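 Cells are treated with compound, grown, and their growth is then scored against vehicle-only cultures of the same repair-deficient yeast strain.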

[2] = NCI Yeast Anticancer Drug Screen. Data for the mec2-1 strain (AID 157); details: S. cerevisiae mec2-1 strain, stronger effect = higher value
Method in brief: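 Vehicle-treated cultures served as reference for growth inhibition of compound-exposed mec2-1 yeast.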

[3] = NCI Yeast Anticancer Drug Screen. Data for the sgs1 mgt1 strain (AID 161);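 note: 0% = growth of cultures given vehicle only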; details: S. cerevisiae sgs1 mgt1 strain, stronger effect = higher value
Method in brief: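 Mutant yeast exposed to compound; growth scored against vehicle-only wells.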

[4] = NCI Yeast Anticancer Drug Screen. Data for the cln2 rad14 strain (AID 165);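 note: 0% = growth equal to vehicle treated cultures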; details: S. cerevisiae cln2 rad14 strain, stronger effect = higher value
Method in brief: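 Each compound was tested on cln2 rad14 yeast. Inhibition of growth was calculated against vehicle-exposed controls.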

[5] = NCI Yeast Anticancer Drug Screen. Data for the bub3 strain (AID 167); details: S. cerevisiae bub3 mutant strain, stronger effect = higher value
Method in brief: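 Part of a panel of yeast mutants defective in DNA damage repair or cell cycle regulation. Each strain is grown with compound, and inhibition is calculated relative to solvent-treated cultures.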

[6] = NCI Yeast Anticancer Drug Screen. Data for the mlh1 rad18 strain (AID 175); details: S. cerevisiae mlh1 rad18 strain growth inhibition, stronger effect = higher value
Method in brief: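 Vehicle-treated cultures served as the reference for growth inhibition in a yeast strain carrying DNA damage repair alterations exposed to each compound.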

[7] = at 5.0 µM (retest, dose inferred, filed as 0.5)
[8] = at 50.0 µM (retest, dose inferred, filed as 5.0)

CC(=O)OC1C2(CC3N4C(=O)C5(CO)SSC4(CC31O)C(=O)N5C)OC(C)C(C)(C)C2=O (configuration not stated)
growth inhibition [1, 7]: 67% (inactive) | growth inhibition [1, 8]: 99% (active) | growth inhibition ([1]; at 50.0 µM): 90.2% (active) | growth inhibition [2, 7]: 80% (active) | growth inhibition [2, 8]: 100% (active) | growth inhibition ([2]; at 50.0 µM): 93.2% (active) | growth inhibition [3, 7]: 68% (inactive) | growth inhibition [3, 8]: 97% (active) | growth inhibition ([3]; at 50.0 µM): 92.8% (active) | growth inhibition [4, 7]: 64% (inactive) | growth inhibition [4, 8]: 99% (active) | growth inhibition ([4]; at 50.0 µM): 88.6% (active) | growth inhibition [5, 7]: 71% (active) | growth inhibition [5, 8]: 99% (active) | growth inhibition ([5]; at 50.0 µM): 91.5% (active) | growth inhibition [6, 7]: 83% (active) | growth inhibition [6, 8]: 99% (active) | growth inhibition ([6]; at 50.0 µM): 91.2% (active)

c1ccc(P(CCP(c2ccccc2)c2ccccc2)CCP(c2ccccc2)c2ccccc2)cc1
growth inhibition [1, 7]: 98% (active) | growth inhibition [1, 8]: 98% (active) | growth inhibition ([1]; at 50.0 µM): 92.3% (active) | growth inhibition [2, 7]: 94% (active) | growth inhibition [2, 8]: 94% (active) | growth inhibition ([2]; at 50.0 µM): 93% (active) | growth inhibition [3, 7]: 92% (active) | growth inhibition [3, 8]: 92% (active) | growth inhibition ([3]; at 50.0 µM): 91% (active) | growth inhibition [4, 7]: 84% (active) | growth inhibition [4, 8]: 84% (active) | growth inhibition ([4]; at 50.0 µM): 5.95% (inactive) | growth inhibition [5, 7]: 96% (active) | growth inhibition [5, 8]: 96% (active) | growth inhibition ([5]; at 50.0 µM): 92.8% (active) | growth inhibition [6, 7]: 95% (active) | growth inhibition [6, 8]: 95% (active) | growth inhibition ([6]; at 50.0 µM): 91.8% (active)

CN(CCO)CCO
growth inhibition [1, 7]: 18% (inactive) | growth inhibition [1, 8]: 86% (active) | growth inhibition ([1]; at 50.0 µM): 6.55% (inactive) and -12.4% (inactive) | growth inhibition [2, 7]: 3% (inactive) | growth inhibition [2, 8]: 26% (inactive) | growth inhibition ([2]; at 50.0 µM): 7.5% (inactive) and 36.6% (inactive) | growth inhibition [3, 7]: 5% (inactive) | growth inhibition [3, 8]: 43% (inactive) | growth inhibition ([3]; at 50.0 µM): -0.35% (inactive) and 15.9% (inactive) | growth inhibition [4, 7]: 1% (inactive) | growth inhibition [4, 8]: 21% (inactive) | growth inhibition ([4]; at 50.0 µM): -8.05% (inactive) and 58.9% (inactive) | growth inhibition [5, 7]: 1% (inactive) | growth inhibition [5, 8]: 6% (inactive) | growth inhibition ([5]; at 50.0 µM): -9.75% (inactive) and 30.8% (inactive) | growth inhibition [6, 7]: 10% (inactive) | growth inhibition [6, 8]: 38% (inactive) | growth inhibition ([6]; at 50.0 µM): -11.8% (inactive) and 21.9% (inactive)

Nc1ccc2cc(Br)ccc2c1
growth inhibition [1, 7]: -11% (inactive) | growth inhibition [1, 8]: 26% (inactive) | growth inhibition ([1]; at 50.0 µM): 75.5% (active) | growth inhibition [2, 7]: -2% (inactive) | growth inhibition [2, 8]: 10% (inactive) | growth inhibition ([2]; at 50.0 µM): 30.6% (inactive) | growth inhibition [3, 7]: -10% (inactive) | growth inhibition [3, 8]: 11% (inactive) | growth inhibition ([3]; at 50.0 µM): 46.6% (inactive) | growth inhibition [4, 7]: -31% (inactive) | growth inhibition [4, 8]: -9% (inactive) | growth inhibition ([4]; at 50.0 µM): 31.1% (inactive) | growth inhibition [5, 7]: -8% (inactive) | growth inhibition [5, 8]: 14% (inactive) | growth inhibition ([5]; at 50.0 µM): 45.9% (inactive) | growth inhibition [6, 7]: -16% (inactive) | growth inhibition [6, 8]: 20% (inactive) | growth inhibition ([6]; at 50.0 µM): 57.4% (inactive)

Cc1ccc(NP(=O)(Oc2ccccc2)N(CCCl)CCCl)cc1 (configuration not stated)
growth inhibition [1, 7]: 11% (inactive) | growth inhibition [1, 8]: 10% (inactive) | growth inhibition ([1]; at 50.0 µM): 74% (active) | growth inhibition [2, 7]: -8% (inactive) | growth inhibition [2, 8]: 10% (inactive) | growth inhibition ([2]; at 50.0 µM): 23.9% (inactive) | growth inhibition [3, 7]: 8% (inactive) | growth inhibition [3, 8]: 20% (inactive) | growth inhibition ([3]; at 50.0 µM): 73.5% (active) | growth inhibition [4, 7]: 30% (inactive) | growth inhibition [4, 8]: 61% (inactive) | growth inhibition ([4]; at 50.0 µM): 56.5% (inactive) | growth inhibition [5, 7]: 14% (inactive) | growth inhibition [5, 8]: 32% (inactive) | growth inhibition ([5]; at 50.0 µM): 62% (inactive) | growth inhibition [6, 7]: -10% (inactive) | growth inhibition [6, 8]: -5% (inactive) | growth inhibition ([6]; at 50.0 µM): 54.6% (inactive)

O=C(O)c1cc([N+](=O)[O-])c(Cl)c([N+](=O)[O-])c1Cl
growth inhibition [1, 7]: 80% (active) | growth inhibition [1, 8]: 99% (active) | growth inhibition ([1]; at 50.0 µM): 62.8% (inactive) | growth inhibition [2, 7]: 82% (active) | growth inhibition [2, 8]: 99% (active) | growth inhibition ([2]; at 50.0 µM): 42.3% (inactive) | growth inhibition [3, 7]: 20% (inactive) | growth inhibition [3, 8]: 93% (active) | growth inhibition ([3]; at 50.0 µM): 46.9% (inactive) | growth inhibition [4, 7]: 38% (inactive) | growth inhibition [4, 8]: 100% (active) | growth inhibition ([4]; at 50.0 µM): 43.1% (inactive) | growth inhibition [5, 7]: 51% (inactive) | growth inhibition [5, 8]: 96% (active) | growth inhibition ([5]; at 50.0 µM): 64% (inactive) | growth inhibition [6, 7]: 70% (active) | growth inhibition [6, 8]: 99% (active) | growth inhibition ([6]; at 50.0 µM): 49% (inactive)

CC(C)C1(NC(=O)C2C=C3c4cccc5[nH]cc(c45)CC3N(C)C2)OC2(O)C3CCCN3C(=O)C(Cc3ccccc3)N2C1=O (configuration not stated) (tested in a mixture with another compound)
growth inhibition [1, 7]: 22% (inactive) | growth inhibition [1, 8]: 97% (active) | growth inhibition ([1]; at 50.0 µM): 98.2% (active) | growth inhibition [2, 7]: 4% (inactive) | growth inhibition [2, 8]: 99% (active) | growth inhibition ([2]; at 50.0 µM): 98.6% (active) | growth inhibition [3, 7]: 4% (inactive) | growth inhibition [3, 8]: 96% (active) | growth inhibition ([3]; at 50.0 µM): 98.7% (active) | growth inhibition [4, 7]: 6% (inactive) | growth inhibition [4, 8]: 98% (active) | growth inhibition ([4]; at 50.0 µM): 96.8% (active) | growth inhibition [5, 7]: 7% (inactive) | growth inhibition [5, 8]: 98% (active) | growth inhibition ([5]; at 50.0 µM): 97.5% (active) | growth inhibition [6, 7]: 6% (inactive) | growth inhibition [6, 8]: 98% (active) | growth inhibition ([6]; at 50.0 µM): 96.8% (active)

CC(C)c1c(O)c(O)c2c(c1O)C(=O)C(O)=C1C(C)(C)CCC[C@@]12C
growth inhibition [1, 7]: 48% (inactive) | growth inhibition [1, 8]: 95% (active) | growth inhibition ([1]; at 50.0 µM): 86.8% (active) | growth inhibition [2, 7]: 72% (active) | growth inhibition [2, 8]: 96% (active) | growth inhibition ([2]; at 50.0 µM): 88.8% (active) | growth inhibition [3, 7]: 79% (active) | growth inhibition [3, 8]: 95% (active) | growth inhibition ([3]; at 50.0 µM): 88.6% (active) | growth inhibition [4, 7]: 64% (inactive) | growth inhibition [4, 8]: 96% (active) | growth inhibition ([4]; at 50.0 µM): 85.8% (active) | growth inhibition [5, 7]: 84% (active) | growth inhibition [5, 8]: 95% (active) | growth inhibition ([5]; at 50.0 µM): 84.9% (active) | growth inhibition [6, 7]: 86% (active) | growth inhibition [6, 8]: 89% (active) | growth inhibition ([6]; at 50.0 µM): 80.4% (active)

CC1=C2C(=O)[C@H]3[C@@H](CC=C4C[C@@H](O)CC[C@@]43C)[C@@H]2CC[C@]12O[C@@H]1C[C@H](C)CN[C@H]1[C@H]2C
growth inhibition [1, 7]: 8% (inactive) and 2% (inactive) | growth inhibition [1, 8]: 85% (active) and 81% (active) | growth inhibition ([1]; at 50.0 µM): 90.5% (active) and 85.8% (active) | growth inhibition [2, 7]: 18% (inactive) and 3% (inactive) | growth inhibition [2, 8]: 96% (active) and 83% (active) | growth inhibition ([2]; at 50.0 µM): 96.7% (active) and 90.8% (active) | growth inhibition [3, 7]: 11% (inactive) and 5% (inactive) | growth inhibition [3, 8]: 84% (active) and 91% (active) | growth inhibition ([3]; at 50.0 µM): 97% (active) and 87% (active) | growth inhibition [4, 7]: -27% (inactive) and -9% (inactive) | growth inhibition [4, 8]: 87% (active) and 60% (inactive) | growth inhibition ([4]; at 50.0 µM): 84.2% (active) and 81% (active) | growth inhibition [5, 7]: 22% (inactive) and 17% (inactive) | growth inhibition [5, 8]: 91% (active) and 90% (active) | growth inhibition ([5]; at 50.0 µM): 97.5% (active) and 88.5% (active) | growth inhibition [6, 7]: 10% (inactive) and 5% (inactive) | growth inhibition [6, 8]: 95% (active) and 89% (active) | growth inhibition ([6]; at 50.0 µM): 90.7% (active) and 87.4% (active)
